Hits are enriched below; roughly 2.4% of the tested compounds scored in any of these assays.
Rango complex inh – inhibitors of Rango-importin beta complex formation. Q14974. Rango CFP/YFP FRET sensor + importin beta, 45 min. Potency, µM (highest dose often 92.2 µM), without a hit: top-dose inhibition of complex formation. actives 0.031% (n = 340,000); calls by dose curve;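 also: 0% = DMSO wells and 100% = buffer wells lacking importin beta; nearly all actives have a fitted effect of over 15% in size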
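FRET biosensor Rango (snurportin 1 IBB between N-terminal EYFP and C-terminal Cerulean), 50 nM in PBS/1 mM DTT/0.02% Tween-20/0.1% BSA, preincubated 5 min RT with compound; 0.125 microM importin beta added, 45 min RT, CFP/YFP FRET ratio read.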
Rango dissoc inh – inhibition of RanGTP-driven Rango-importin beta dissociation | Biochemical FRET Rango-importin beta, RanGTP-induced dissociation | Potency, µM (top dose mostly 46.1 µM), for inactives: top-dose activity change, negative = inhibition | actives 0.071% (n = 340,000); calls by dose curve; also: % of control where 0% means no effect; nearly all actives have a fitted effect of over 45% in size
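Compounds sat 5 min at room temperature with 0.1 uM Rango biosensor plus 0.25 uM importin beta, then FRET pre-read. RanGTP-RCC1 (0.6 uM Ran, 2mM GTP, 0.2 uM RCC1) added for 45 min, and the CFP/YFP post-read measured blocked complex dissociation.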
PGK inhibitor – blocks T. brucei phosphoglycerate kinase; P07378; PGK/GAPDH coupled, Kinase-Glo luminescence, 60 min; Potency, µM (top dose mostly 57.5 µM), for inactives: at the top dose activity change, negative = inhibition, hits mostly inhibitors; actives 0.043% (n = 380,000); AID 602233; also: % is scaled to controls: 0 for no effect and ±100 for the full control effect; nearly all actives have a fitted effect of over 60% in size
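Recombinant glycosomal PGK reaction used 1,3-bisphosphoglycerate generated in-well by GAPDH (100nM final) in 100mM TEA pH 7.6, 5mM MgCl2, 0.01% Tween-20. After 60 minutes at room temperature, ATP was read by Kinase-Glo Plus luminescence end-point.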
Tb PFK block – blocks T. brucei phosphofructokinase | O15648 | T. brucei PFK, ADP-Glo luminescence | Potency, µM (doses to about 57.5 µM), for inactives: at the top dose activity, negative = inhibition, hits mostly inhibitors | actives 0.17% (n = 330,000) | AID 485367;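 also: 0% = uninhibited 1x PFK enzyme wells and -100% = no-enzyme wells; nearly all actives have a fitted effect of over 60% in size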
Target sequence (O15648 whole entry, looked up): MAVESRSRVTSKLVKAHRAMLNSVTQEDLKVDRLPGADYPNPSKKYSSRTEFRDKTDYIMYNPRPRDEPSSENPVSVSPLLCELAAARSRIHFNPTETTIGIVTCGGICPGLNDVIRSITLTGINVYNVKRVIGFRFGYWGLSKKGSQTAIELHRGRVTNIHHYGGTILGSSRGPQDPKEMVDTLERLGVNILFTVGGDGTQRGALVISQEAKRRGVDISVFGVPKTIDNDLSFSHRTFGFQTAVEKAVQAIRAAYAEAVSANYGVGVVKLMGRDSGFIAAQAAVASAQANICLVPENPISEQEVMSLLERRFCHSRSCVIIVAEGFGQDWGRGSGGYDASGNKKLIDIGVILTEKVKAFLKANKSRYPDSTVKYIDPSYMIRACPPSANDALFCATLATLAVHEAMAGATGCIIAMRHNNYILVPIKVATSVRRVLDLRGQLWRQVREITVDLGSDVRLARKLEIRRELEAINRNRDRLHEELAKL
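Compounds were pin-transferred as a titration series up to 57 uM into substrate buffer (0.5 mM F6P, 0.1 mM ATP, pH 8.0), then 1.25 nM PFK was added and reactions ran 45 min before ADP-Glo detection.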
ELG1 repair inh – blocks ELG1-dependent DNA repair in HEK293T cells; Potency, µM (series often up to 46.1 µM), for the others: top-dose activity change, negative = inhibition, actives largely listed as inhibitors; AID 504467; HEK293T ELG1-luciferase reporter, luminescence, 16 h; DNA damage induced by 5-fluorouridine; actives 2.3% (n = 330,000); also: % is scaled to controls: 0 for no effect and ±100 for the full control effect; nearly all actives have a fitted effect of over 55% in size
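In this reporter screen, reduction of luminescence relative to DMSO vehicle indicated activity. Compounds and 5-fluorouridine were added together to 2,000 cells per well, incubated for 16 hr at 37 °C, then developed with ONE-Glo.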
PKM2 activator – increases activity of human pyruvate kinase M2. actives 0.34% (n = 260,000). Potency, µM (doses to about 57.5 µM), for inactives: top-dose activation, most hits filed as activators. purified PKM2, Kinase-Glo ATP luminescence, activation; response scale: 0% is enzyme alone, no compound. P14618. AID 1631; also: % is scaled to controls: 0 for no effect and ±100 for the full control effect; nearly all actives have a fitted effect of over 55% in size
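Purified hPK-M2 (>95% pure) converted ADP (0.1 mM final) to ATP with 0.5 mM PEP in 50 mM imidazole pH7.2, KCl, MgCl2, Tween 20, BSA; 1 h at room temperature. ATP detected by Kinase-Glo luminescence.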
An asterisk follows results filed as active; i = inactive; ? = inconclusive; / = no result shown; [ ] = another dose, or the depositor's remark. Unless noted, calls follow the shape of the dose curve; as a rule, active = well fitted curve in the direction sought with a large enough effect; inconclusive = small, poorly fitted or top-dose-only effect, or another doubt; inactive = no such curve, though single readings can be large; an effect the other way counts as inactive or inconclusive. Potency is read from the fitted curve at half-maximal effect.

SMILES | Rango complex inh | Rango dissoc inh | PGK inhibitor | Tb PFK block | ELG1 repair inh | PKM2 activator
O=C(Nc1ccc(-c2nc3ccccc3o2)cc1)c1cc(-n2cnnc2)ccc1Cl | 0.3% | 5.3% | -11.4% | 3.7% | ? | 22.0%
COc1ccc(CC(=O)NNc2ncnc3c2cnn3-c2ccc(C)cc2)cc1 | -7.1% | 14.6µM* | i | 6.6% | -8.6% | -15.0%
CC(=O)Nc1ccc(NC(=O)CN2C(=O)CCc3cc(S(=O)(=O)N4CCCCC4)ccc32)cc1 | / | / | i | / | / | /
CCCCCn1ccc(=O)c2c(C(F)(F)F)nccc21 | -2.4% | 0.8% | -6.7% | 0.0% | 5.8µM* | -2.3%
CCOC(=O)c1cnc2c(OC)cccc2c1N1CCN(c2ccccc2OC)CC1 | 4.0% | 13.6% | -3.7% | 1.7% | 10.3µM* | 2.2%
Cn1c(=O)oc2cc(S(=O)(=O)N3CCC(C(=O)N4CCN(c5ccc(Cl)cc5)CC4)CC3)ccc21 | / | / | -6.3% | / | / | /
COc1ccc(C2Nc3ccccc3C(=O)N2Cc2ccco2)cc1COc1ccc([N+](=O)[O-])cc1 (stereo not given) | -2.4% | 1.1% | -3.7% | 3.7%[0.46 µM] | ? | ?
COc1ccc2cc3c(N)nn(C(=O)c4cccc([N+](=O)[O-])c4)c3nc2c1 | -0.8% | 8.0% | -9.3% | 0.0% | 2.31µM* | 10.8%
COC(=O)C1=C(C)N(Cc2ccc(C)cc2)C(=O)/C1=C\c1ccc(O)c(OC)c1 | ? | ? | 2.4% | -7.4% | -14.2% | 0.8%
O=C(Nc1cccc(C(=O)O)c1)Nc1ccc2c(c1)OCO2 | 6.0% | 0.3% | -6.0% | -17.0% | 2.59µM* | -15.8%
CCCC(=O)Nc1c(-c2ccccc2)c(=O)c(C)nn1-c1ccc(C)cc1 | 2.1% | 7.2% | i | -3.0% | 9.3% | -2.9%
CCOC(=O)c1cc(-c2ccc(OC)cc2F)nc2c1c(C)nn2CCC#N | -4.9% | 0.1% | 8.6% | -1.2% | 11.6µM* | 1.4%
COc1ccc(C(=O)Nc2cccc(NC(=O)c3ccc(OC)c(OC)c3)n2)cc1OC | -0.3% | 0.4% | -7.6% | 1.0% | 2.91µM* | -0.2%
COc1ccc2nc(N(Cc3ccccc3)C(=O)CCNC(C)=O)sc2c1 | -3.1% | 1.2% | -8.2% | 0.5% | ? | 2.3%
O=C(NCC(c1cccnc1)N1CCN(c2ccc(F)cc2)CC1)c1ccccc1 (stereo not given) | -1.9% | 3.1% | 3.1% | -1.4% | -17.8% | 7.6%
Cc1ccccc1OCc1n(CC(=O)OC2CC(C)CCC2C(C)C)c2ccccc2[n+]1C (stereo not given) | -1.9% | 18.5% | -5.0% | 8.8% | 11.6µM* | 1.0%
O=C(CCCN1C(=O)/C(=C\c2ccccc2)SC1=S)N1CCOCC1 | -4.3% | -6.7% | -0.2% | -0.5% | 18.3µM* | /
CCOC(=O)C1=C(C)Nc2nnnn2C1c1cccc(OC)c1OC (stereo not given) | 1.8% | 0.1% | 4.7% | 0.0% | -27.3% | 15.8µM*
O=C(OCC(=O)N1CCN(C(=O)c2ccco2)CC1)c1ccccc1C(=O)c1ccccc1 | -2.7% | 7.3% | -3.9% | -10.8% | -6.0% | ?
COc1ccc(N(C)C(=O)c2cc3c(s2)-c2c(C)cccc2OC3)c(OC)c1 | 1.1% | 1.5% | -9.4% | 4.3% | 23.1µM* | -2.9%
Cc1[nH]c2ccccc2c1C(O)CN1CCN(c2cccc(C(F)(F)F)c2)CC1 (stereo not given) | 0.0% | -6.0% | 7.7% | -16.7% | 14.6µM* | 8.6%
CCCCOc1ccc(Br)cc1CSC(=N)N | 0.3% | -23.0% | -2.8% | -1.3% | 23.1µM* | 2.3%
CN1C(=O)Cc2cc(S(=O)(=O)NCc3c(F)cccc3Cl)ccc21 | -2.8% | 1.0% | 1.0% | 2.1% | -0.1% | 14.1µM*
Cc1cccc2[nH]c3c(N4CCC5(CC4)OCCO5)ncnc3c12 | -1.3% | 5.0% | -6.6% | 2.6% | 16.4µM* | 1.7%
CCOC(=O)C1CCCN(C(=O)C2CCN(c3nnc(C)c4c(C)n(-c5ccccc5)nc34)CC2)C1 (stereo not given) | / | / | -0.9% | / | / | /
SMILES | Rango complex inh | Rango dissoc inh | PGK inhibitor | Tb PFK block | ELG1 repair inh | PKM2 activator
Cc1ccc(NC(=O)NN2CCN(C)CC2)cc1C | -1.3% | 5.3% | -9.1% | 1.6% | 8.2% | 2.1%
Cc1ccc(-c2csc3ncnc(N4CCN(C(=O)c5ccco5)CC4)c23)cc1 | -3.6% | 1.8% | i | 0.6% | 16.4µM* | /
Clc1ccc(CNC2CCN(Cc3ccccc3)CC2)cc1 | 0.1% | 2.3% | -1.8% | 1.7% | -6.1% | -2.5%
CCOC(=O)C1=C(COC(=O)/C=C/c2ccc(SC)cc2)NC(=O)NC1C (stereo not given) | 0.7% | -14.1% | -6.9% | -2.8% | 10.3µM* | /
C[C@@H]1CN([C@@H](C)CO)C(=O)CCCn2cc(nn2)CO[C@H]1CN(C)S(=O)(=O)c1ccc2c(c1)OCCCO2 | / | / | -6.7% | / | / | /
CCOc1ccc(C(C)=O)cc1CSC(=N)N | 5.6% | -0.7% | -4.0% | 7.6% | -11.6% | -4.3%
CCCN(C(=O)Cc1nc(-c2ccc(OC)cc2)no1)c1ccccc1C | / | / | -7.2% | / | / | /
CCC1([N+](=O)[O-])COC(c2ccc(OC)cc2)OC1 (stereo not given) | 3.7% | 11.3% | 6.2% | / | / | /
CCOc1cc(N2CCOCC2)c(OCC)cc1NC(=O)c1cccc(S(=O)(=O)N2CC(C)OC(C)C2)c1 (stereo not given) | / | / | -4.7% | / | / | /
CCOC(=O)c1c(C)[nH]c(C(=O)OC)c1CCC(=O)OC | 0.0% | 0.0% | -6.3% | -0.3% | 3.1% | -6.7%
Cc1ccc(S(=O)(=O)N(C)CC(=O)Nc2nnc(CC(C)C)s2)cc1 | -0.6% | 17.5% | 1.5% | -2.6% | -7.4% | 0.3%
NC(=O)CSc1nnc(NC(=O)c2ccc(S(=O)(=O)N3CCCCC3)cc2)s1 | -3.6% | -0.3% | i | 5.4% | -0.6% | /
COCCn1c(C)cc(C(=O)CSc2ccc3ccccc3n2)c1C | -2.0% | 0.8% | -1.9% | 0.4% | ? | -1.3%
Cc1ccc(S(=O)(=O)N2CCN(C(=O)CCN3C(=O)c4ccccc4C3=O)CC2)cc1C | 0.2% | 14.9% | 4.1% | 0.3% | -11.0% | 5.62µM*
Cc1cccc(-n2c(=O)c3ccccc3n(Cc3ccccc3)c2=O)c1 | / | / | -8.6% | / | / | /
C=CCOc1ccccc1CN1CCC(Cc2ccccc2)CC1 | -0.3% | 3.2% | -5.9% | -0.6% | -20.2% | -3.3%
CN1CCN(c2cc(-c3ccccc3)nc3cc(-c4ccc(F)cc4)nn23)CC1 | -5.3% | 15.9% | -4.5% | 1.7% | 23.1µM* | -2.9%

Compound activity as filed in PubChem BioAssay.
